Results on 24 compounds are retold here after the supplement of paper PMC10127200.

Molecules are shown by their SMILES. Structures can show the parent of a compound that is named as a salt.

What all share (assay): Euclidean distance of Cell Painting phenotypic profile (signed KS, 77 features) to DMSO centroid (dimensionless distance); 5 or 10 uM (library dependent); higher = stronger phenotypic change vs DMSO (phenoactivity)
Holding throughout (conditions): 48 h

One assay concerns 786-O. Put shortly: (§1)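 Phenoactivity is computed as Euclidean distance to the median vehicle profile. The profiles, drawn from 77 Harmony features scored as signed Kolmogorov-Smirnov statistics versus same-plate vehicle wells, were corrected for plate position, correlation-weighted and replicate-averaged at the top dose. Stained cells were imaged confocally at 20X (9 fields/well) after 48 h with library compounds at 10 or 5 uM, 0.1% DMSO final, in five cancer lines and a healthy fibroblast line.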

In a further assay the test system is A549. An outline of the steps: as §1
The test system of another assay is DU145. An outline of the steps:
as §1

In the next assay the test system is FB. Put shortly:
as §1

The next assay has as its system HEPG2. Put shortly:
as §1

A further assay relates to OVCAR4. An outline of the steps:
as §1

On to `CC(=O)Nc1ccc(C(=O)Nc2ccccc2N)cc1` [CI994 (Tacedinaline)], for which the Euclidean distance in the assay on 786-O amounted to 1.29; with A549, 1.67; with DU145 it was 1.56; in the assay on FB, 2.76; in the assay on HEPG2 it was 1.83; in the assay with OVCAR4 it was 1.94.
As for `CC(=O)OCC(=O)NCCCOc1cccc(CN2CCCCC2)c1` [Roxatidine Acetate HCl], the Euclidean distance worked out at 1.32 in the assay on 786-O; 0.853 with A549; 0.769 with DU145; 0.72 in the assay with FB; 0.711 with HEPG2; 0.763 in the assay on OVCAR4.
As to `N#Cc1ccc(C2CCCc3cncn32)cc1` (centres undefined) [Fadrozole], the Euclidean distance was 1.22 in the assay on 786-O; 0.722 in the assay with A549; 0.93 in the assay with DU145; 1.38 in the assay on FB; 0.631 with HEPG2; 0.866 with OVCAR4.
As for `CCOc1ccc2nc3cc(N)ccc3c(N)c2c1` [Ethacridine lactate monohydrate], the Euclidean distance in the assay on 786-O turned out to be 2.72; with A549, 2.06; with DU145, 3.08; in the assay with FB it was 3.62; in the assay on HEPG2, 3.62; in the assay with OVCAR4 it was 1.62.
Turning to `C=C1/C(=C\C=C2/CCC[C@]3(C)[C@@H]([C@H](C)CCCC(C)(C)O)CC[C@@H]23)C[C@@H](O)C[C@@H]1O` [Calcitriol], the Euclidean distance with 786-O was determined as 1.91; in the assay with A549 it was 1.1; in the assay with DU145, 1.24; with FB, 2.23; in the assay with HEPG2, 0.859; with OVCAR4, 1.36.
Take `C[C@H](CCC(=O)O)[C@H]1CC[C@H]2[C@@H]3[C@H](O)C[C@@H]4C[C@H](O)CC[C@]4(C)[C@H]3CC[C@]12C` [Chenodeoxycholic Acid]: the Euclidean distance came to 0.805 in the assay with 786-O; 0.691 in the assay with A549; 0.826 with DU145; 0.881 in the assay with FB; 0.737 in the assay with HEPG2; 1.08 with OVCAR4.
For the compound `CNCc1cc(-c2ccccc2F)n(S(=O)(=O)c2cccnc2)c1` [Vonoprazan Fumarate (TAK-438)], the Euclidean distance with 786-O is 0.884; with A549, 0.5; in the assay on DU145 it was 0.972; with FB it was 1.23; with HEPG2 it was 0.474; in the assay on OVCAR4 it was 0.89.
As to `Oc1ccc2c(c1)CC[C@H](c1ccccc1)[C@@H]2c1ccc(OCCN2CCCC2)cc1` [Lasofoxifene Tartrate], the Euclidean distance in the assay with 786-O amounted to 2.93; in the assay with A549 it was 2.42; in the assay on DU145 it was 3.01; in the assay with FB it was 2.8; with HEPG2, 4.32; with OVCAR4, 2.5.
Turning to `CCn1cc(C(=O)O)c(=O)c2cc(F)c(N3CCNCC3)nc21` [Enoxacin Sesquihydrate], the Euclidean distance in the assay on 786-O turned out to be 1.35; in the assay on A549, 1.38; in the assay on DU145 it was 0.79; in the assay on FB, 0.738; with HEPG2 it was 0.516; in the assay on OVCAR4, 1.19.
With `CC(C)c1cc(C(C)C)c(CC(=O)NS(=O)(=O)Oc2c(C(C)C)cccc2C(C)C)c(C(C)C)c1` [Avasimibe], the Euclidean distance worked out at 4.24 in the assay with 786-O; 1.79 with A549; 0.813 with DU145; 0.86 in the assay with FB; 0.752 in the assay on HEPG2; 0.819 with OVCAR4.
As for `Cc1cc2c(F)c(Oc3ncnn4cc(OC[C@@H](C)OC(=O)[C@H](C)N)c(C)c34)ccc2[nH]1`, the Euclidean distance in the assay on 786-O was 2.11; with A549, 1.25; in the assay on DU145, 1.14; in the assay on FB it was 1.57; in the assay on HEPG2 it was 0.818; with OVCAR4, 1.35.
For `Nc1cc(C(F)(F)F)c(-c2cc(N3CCOCC3)nc(N3CCOCC3)n2)cn1` [Buparlisib (BKM120. NVP-BKM120)], the Euclidean distance turned out to be 2.55 with 786-O; 3.38 in the assay with A549; 2.88 in the assay on DU145; 2.98 with FB; 2.83 in the assay on HEPG2; 3.29 with OVCAR4.
Regarding `C=CC(=O)Nc1cccc(Sc2nc(Nc3ccc(N4CCN(C)CC4)cc3)ncc2Cl)c1`, the Euclidean distance was determined as 2.96 in the assay on 786-O; 3.04 in the assay with A549; 2.04 in the assay with DU145; 3.82 in the assay on FB; 3.02 with HEPG2; 2.64 with OVCAR4.
With `O=C(Nc1cccc(C2=NCCN2)c1)Nc1cccc(C2=NCCN2)c1` [Imidocarb dipropionate], the Euclidean distance amounted to 1.26 in the assay with 786-O; 1.66 in the assay on A549; 1.76 in the assay on DU145; 1.4 with FB; 1.23 in the assay on HEPG2; 1.75 in the assay on OVCAR4.
With `NNC(=O)c1ccncc1` [Isoniazid], the Euclidean distance is 1.4 in the assay with 786-O; 1.36 with A549; 0.961 with DU145; 1.16 in the assay on FB; 0.573 in the assay on HEPG2; 0.885 in the assay with OVCAR4.
With `CC(=O)Nc1nnc(S(N)(=O)=O)s1` [Acetazolamide], the Euclidean distance stood at 1.03 in the assay on 786-O; 0.669 in the assay on A549; 0.642 in the assay with DU145; 0.704 with FB; 0.604 in the assay with HEPG2; 1.08 in the assay with OVCAR4.
As to `N#CCCCSC(=N)N` [Kevetrin hydrochloride], the Euclidean distance was found to be 1.5 in the assay on 786-O; 0.842 in the assay with A549; 1.04 in the assay with DU145; 0.849 with FB; 0.473 in the assay on HEPG2; 0.902 with OVCAR4.
Regarding `CCC(C)n1ncn(-c2ccc(N3CCN(c4ccc(OCC5COC(Cn6cncn6)(c6ccc(Cl)cc6Cl)O5)cc4)CC3)cc2)c1=O` (centres undefined) [Itraconazole], the Euclidean distance in the assay on 786-O was 4.09; in the assay with A549, 2.48; in the assay with DU145 it was 1.52; with FB, 1.53; in the assay on HEPG2 it was 1.02; in the assay with OVCAR4, 1.
For `OC1(c2ccc(Cl)c(C(F)(F)F)c2)CCN(CCCC(c2ccc(F)cc2)c2ccc(F)cc2)CC1` [Penfluridol], the Euclidean distance in the assay with 786-O came to 4.2; with A549, 4.66; in the assay with DU145, 5.91; in the assay with FB, 3.4; in the assay on HEPG2, 4.97; in the assay on OVCAR4 it was 4.03.
With `C[C@]1(COc2ccc(N3CCC(Oc4ccc(OC(F)(F)F)cc4)CC3)cc2)Cn2cc([N+](=O)[O-])nc2O1` [Delamanid], the Euclidean distance with 786-O turned out to be 0.922; with A549, 1.11; with DU145, 0.888; with FB it was 0.823; with HEPG2, 0.492; in the assay with OVCAR4, 0.969.
Turning to `CCNC(=O)Nc1ccc(-c2nc3c(c(N4CCOC[C@@H]4C)n2)CCN(C2COC2)C3)cc1`, the Euclidean distance is 3.58 in the assay on 786-O; 3.22 in the assay with A549; 1.78 with DU145; 4.11 in the assay with FB; 3.1 with HEPG2; 4.55 in the assay with OVCAR4.
Turning to `CNNCc1ccc(C(=O)NC(C)C)cc1` [Procarbazine HCl], the Euclidean distance with 786-O was 1.36; with A549 it was 0.988; with DU145 it was 1.23; in the assay on FB it was 1.25; in the assay on HEPG2 it was 0.885; in the assay with OVCAR4 it was 0.933.
`c1ccc([C@H]2CN3CCSC3=N2)cc1` [Levamisole hydrochloride]: the Euclidean distance with 786-O turned out to be 0.976; in the assay with A549, 0.704; in the assay on DU145, 1.37; with FB it was 0.953; with HEPG2, 0.417; in the assay on OVCAR4 it was 1.23.
For the compound `COc1ccc(-c2cc(=O)c3c(OC)c(OC)c(OC)c(OC)c3o2)cc1OC` [Nobiletin], the Euclidean distance in the assay with 786-O amounted to 0.695; in the assay on A549, 0.706; in the assay with DU145, 1; with FB, 0.95; in the assay with HEPG2, 1.47; in the assay with OVCAR4, 0.897.
